Screens (PubChem BioAssay)
CHT inh = human CHT choline transport inhibition | Q9GZV3 | CHT-expressing cells, membrane potential dye, choline response; stronger effect = lower value | B-score at 10 µM | 310,000 compounds, 0.86% hits | AID 488975;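 active means B-score over 3 SD under the library average, and starting fluorescence ratio not unusually high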;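 further: choline stimulus applied at its EC90 after an EC20 pre-addition; B-score computed on integrated fluorescence ratio after choline addition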
ALR H2O2 inh = blocks human ALR sulfhydryl oxidase activity | 290,000 compounds, 3.8% hits | purified ALR, DTT oxidation, H2O2 HRP-luminol luminescence | P55789 | inhibition, % (concentration not given with the values) | AID 485317;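 active means mean replicate inhibition above about 79%, with every replicate also reaching it, limit read from the data; inconclusive means only one of the two criteria met; inactive means mean below limit and not every replicate reaching it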
PREPL inhibitor = inhibits the human prolyl oligopeptidase-like enzyme | Q4J6C6 | recombinant PREPL, fluorescence polarization activity-based probe | inhibition, % at 5.96 µM | 320,000 compounds, 0.68% hits; in the data active means inhibition above about 43%;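 further: 0% = enzyme with DMSO and 100% = wells lacking enzyme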
Target sequence (Q4J6C6 whole entry, looked up): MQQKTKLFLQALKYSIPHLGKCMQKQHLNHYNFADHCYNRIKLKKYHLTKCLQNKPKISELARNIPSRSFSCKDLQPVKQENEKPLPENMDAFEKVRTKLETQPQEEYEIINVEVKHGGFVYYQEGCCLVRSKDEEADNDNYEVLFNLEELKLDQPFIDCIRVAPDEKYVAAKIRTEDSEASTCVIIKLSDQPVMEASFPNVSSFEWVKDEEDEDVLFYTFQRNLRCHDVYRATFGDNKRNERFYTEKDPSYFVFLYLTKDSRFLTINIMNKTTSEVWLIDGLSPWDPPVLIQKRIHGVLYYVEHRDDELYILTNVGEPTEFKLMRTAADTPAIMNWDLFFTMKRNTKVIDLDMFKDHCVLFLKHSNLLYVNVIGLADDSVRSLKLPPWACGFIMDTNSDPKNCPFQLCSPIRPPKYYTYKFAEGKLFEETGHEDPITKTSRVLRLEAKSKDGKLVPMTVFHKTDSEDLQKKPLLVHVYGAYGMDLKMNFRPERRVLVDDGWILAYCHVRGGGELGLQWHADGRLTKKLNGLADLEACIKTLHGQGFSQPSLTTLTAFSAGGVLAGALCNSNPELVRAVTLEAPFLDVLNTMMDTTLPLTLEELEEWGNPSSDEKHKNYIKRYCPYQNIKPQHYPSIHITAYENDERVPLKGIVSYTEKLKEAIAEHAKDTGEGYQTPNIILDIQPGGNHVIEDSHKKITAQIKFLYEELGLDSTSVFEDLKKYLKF
AI-2 QS modul = Vibrio harveyi AI-2 quorum sensing modulation; Vibrio harveyi JMH597 AI-2 luminescence/OD600 ratio, 9 h; stronger effect = lower value; strain lacks LuxN and CqsS sensors; 0 = neutral-control median; activity change, % at 7.5 µM; 300,000 compounds, 0.4% hits; in the data active means activity change below about -75%, passing the limit was not always enough; inconclusive means no clear call, values can overlap the other calls;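 further: luminescence divided by OD600 gain over 9 h not by final OD600 alone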
CHT PAM = allosterically activates the human high affinity choline transporter; CHT-expressing cells, membrane potential dye, choline EC20; stronger effect = higher value; LV-AA mutant CHT in HEK293 cells; 310,000 compounds, 0.49% hits; B-score at 10 µM;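 active means initial fluorescence not abnormally high and integrated response B-score, plate-corrected, over 3 SD above library mean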
CHT block conf = human CHT inhibition, confirmatory screen; CHT-expressing cells, choline membrane potential dye; LV-to-AA substituted CHT, HEK293 cells; 2,400 compounds, 70% hits; CHT activity remaining % of control (stronger effect = lower value), % at 10 µM; shares compounds with CHT inh;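 active means choline transporter activity left, mean of duplicates at 10 µM, below buffer-only control mean minus 3 SD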;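 further: depolarization triggered by choline at its EC90 following an EC20 pre-addition; 0% = hemicholinium-3 full block and 100% = buffer-only control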
HEK293 CHT ctr = CHT inhibitor counter-screen hit in parental HEK293 cells | shares compounds with CHT inh | membrane potential dye, choline response; active = decrease or increase beyond buffer ±3SD | membrane potential ratio readout (active if shifted either direction beyond buffer ±3SD; no single direction) at 10 µM | 2,400 compounds, 4% hits | AID 493222;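 further: parental cells lack the transporter so any hit is non-specific; ratio is peak minus trough fluorescence over baseline after EC90 choline challenge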
* = called active by the depositor; i = inactive; ? = inconclusive; nt = no result given. A selection: hits, their analogues and other compounds. The true share with any hit is near 5%.

SMILES	CHT inh	ALR H2O2 inh	PREPL inhibitor	AI-2 QS modul	CHT PAM	CHT block conf	HEK293 CHT ctr
Cc1cc(Cl)ccc1C(=O)C1CCCN(C(=O)c2cnn(C(C)C)c2)C1 (stereo unspecified)	i	-2	8	13	i	nt	nt
O=C(NCC1COc2ccccc2O1)c1ccc(Br)s1 (stereo unspecified)	i	-24	-32	-9	i	nt	nt
CCN(C[C@H]1N[C@@](Cc2ccccc2)(C(=O)OC)[C@H]2C(=O)N(C)C(=O)[C@@H]12)S(=O)(=O)c1ccc(C(C)(C)C)cc1	nt	nt	12	nt	nt	nt	nt
O=C(CC1CCCCC1)c1c(O)c2ccccc2oc1=O	-7.4*	97*	3	24	i	44%*	4.6*
COc1cc(NC(=O)C2=C(N3CCOCC3)/C(=C\c3ccc(Cl)cc3Cl)CC2)cc(OC)c1OC	i	-2	9	9	i	nt	nt
CC1=NC(C)(C)Cc2cc(C)c(C)cc21	-8.2*	-5	-3	-16	i	42%*	i
Cc1onc(-c2ccccc2)c1C(=O)NC(=S)NNC(=O)c1ccco1	-7.2*	17	9	-11	i	59%*	i
Cc1nn(CC(=O)OCC(=O)c2ccccc2)c(C)c1[N+](=O)[O-]	nt	-5	7	nt	nt	nt	nt
CC1CCN(c2ccc(NC(=O)C3CCCN3S(=O)(=O)c3ccc(F)cc3)cc2)CC1 (stereo unspecified)	nt	33	16	nt	nt	nt	nt
Cc1ccc(-c2nc(N3CCOCC3)sc2C(=O)N2CCCCC2)cc1	i	nt	5	8	i	nt	nt
C[C@H](C(=O)NCc1ccccc1)C(=O)c1ccccc1	i	-13	-2	5	i	nt	nt
CCOc1ccccc1Cn1c(=O)sc2ccccc21	i	34	-3	13	i	nt	nt
O=C1OCCC1Sc1nnc(-c2ccccc2Cl)n1Cc1ccccc1 (stereo unspecified)	-6.9*	-7	2	1	i	i	i
O=C(C1=C[C@H](c2coc3ccccc3c2=O)C[C@H](OCCCCO)O1)N1CCN(Cc2ccc3c(c2)OCO3)CC1	i	2	4	-4	i	nt	nt
CCCC(=O)Oc1ccc(N(C(=O)CCC)S(=O)(=O)c2cccs2)cc1	-5.7*	4	6	34	i	i	i
C=CCNc1nc(SCC=C)nc2ccsc12	-8.4*	5	9	16	i	25%*	i
Cc1cc(C)cc(NS(=O)(=O)c2cnc(Cl)c(Cl)c2)c1	-8*	8	-10	36	i	52%*	i
CCCS(=O)c1nc(C)cc(C)c1S(C)(=O)=O (stereo unspecified)	i	-5	-3	11	i	nt	nt
COc1ccc(-c2csc(Cc3nnc4n3CCCCC4)n2)cc1	-5*	-3	27	34	i	42%*	i
CCCc1cc(NCC2CCCO2)n2c(nc3ccccc32)c1C#N (stereo unspecified)	-6.9*	17	12	12	i	43%*	i
O=C(NCc1ccc(Cl)cc1)c1ccc(CNc2c(N3CCCC3)c(=O)c2=O)cc1	-6.2*	nt	9	9	i	i	i
CCCCNC(=O)c1onc(CSc2ccc(C(C)C)cc2)c1C(=O)O	-8.2*	67	1	15	i	69%*	i
COc1ccc(CC(=O)NCCCCc2ccccc2)cc1OC	i	-15	2	24	i	nt	nt
COCCCn1c(SCC(=O)Nc2sc3c(c2C#N)CCCC3)nnc1-c1ccncc1	-5.5*	7	41	3	i	62%*	i
CN(/C(=N\S(=O)(=O)c1ccccc1)c1ccccc1)c1ccc(O)cc1	i	-12	5	23	i	nt	nt
SMILES	CHT inh	ALR H2O2 inh	PREPL inhibitor	AI-2 QS modul	CHT PAM	CHT block conf	HEK293 CHT ctr
CCC1CCCCN1C(=O)CCNC(=O)Cn1cnc2ccccc2c1=O (stereo unspecified)	i	0	-2	16	i	nt	nt
O=C1ON=C(c2ccccc2)/C1=C/c1ccco1	-6.6*	57	6	37	i	50%*	i
Cc1ccc(NC(=O)COC(=O)Cc2cccs2)cc1S(=O)(=O)N1CCOCC1	i	-3	4	-18	i	nt	nt
Cc1cccc(NC(=O)c2n[nH]c([N+](=O)[O-])c2Br)c1C	-5*	0	-19	11	i	61%*	i
Cc1ccc(SCc2nc(-c3ccccc3)no2)cc1	i	-5	0	-29	i	nt	nt
CCCn1nc([N+](=O)[O-])c(C(C#N)c2nc3ccccc3o2)c(Cl)c1=O (stereo unspecified)	-12*	nt	10	0	i	16%*	i
c1ccc(Oc2cccc(OCCCCN3CCCC3)c2)cc1	i	-14	13	10	i	nt	nt
CNC(=O)CN1C(=O)CSc2ncccc21	i	-36	2	8	i	nt	nt
C=CCn1c(NC(=O)c2ccccc2Cl)c(C#N)c2nc3ccccc3nc21	-5.8*	47	27	21	i	i	i
CC(C)(C)C(=O)NC(=S)NNC(=O)c1ccc(-c2ccccc2)cc1	i	40	-6	?	i	nt	nt
O=C(c1sc2cccc(Cl)c2c1Cl)N1CCN(CCc2ccccn2)CC1	i	-6	12	15	i	nt	nt
CN(C)c1ccc(C2/C(=C(/O)c3ccccc3)C(=O)C(=O)N2CCCC(=O)O)cc1 (stereo unspecified)	-6.6*	nt	-1	20	i	i	i
CC(C)N(CC(N)=O)c1ccc(S(=O)(=O)N2CCCC2)cn1	nt	6	2	nt	nt	nt	nt
C[C@H](CO)N1C[C@H](C)[C@@H](CN(C)C(=O)Nc2ccccc2)Oc2ccc(NC(=O)Cn3cnnn3)cc2C1=O	nt	nt	4	nt	nt	nt	nt
CCCn1c2ccccc2c2cnn(CC(=O)NCCCN3CCCCC3)c(=O)c21	-9.3*	0	-2	21	i	21%*	i
CCN(CC)CCNC(=O)C1CCN(S(=O)(=O)c2c(C)noc2/C=C/c2ccccc2F)CC1	i	-3	27	24	i	nt	nt
CN(C)/N=C/C=C1\CC/C(=C\c2ccc(F)c(F)c2)C1=O	i	36	2	16	i	nt	nt
O=C(Nc1ccc(S(=O)(=O)Nc2ncccn2)cc1)c1cccc(S(=O)(=O)N2CCOCC2)c1	i	nt	9	13	i	nt	nt
CCCCNc1ncnc2c1cnn2-c1ccccc1	-5.4*	-2	-3	11	i	i	i
Cc1ccc(C(=O)N/C(=C\c2cccs2)C(=O)NC2CCCCC2)cc1	-5.1*	3	-6	17	i	22%*	i
Cc1cc(OC(C)C(=O)NCc2cccnc2)c2c(C)cc(=O)oc2c1 (stereo unspecified)	i	-14	9	14	i	nt	nt
